# Assay results published in PubChem BioAssay (NCATS).
# Results filed as inconclusive are left out. Where a call stands in place of a potency, no number is given. Calls of active or inactive are those of the source. Unless noted, calls follow the shape of the dose curve; as a rule, active = well fitted curve in the direction sought with a large enough effect in the repeat runs; inconclusive = weak or mixed curves; inactive = no such curve, though single readings can be large; an effect the other way counts as inactive or inconclusive.
# What was measured:
# [1] = A High-Content qHTS Against Drug Library for the Identification of Small Molecules that Inhibit DYT1 Early Onset Primary Dystonia-Associated Cell Pathology (AID 1645839; calls by dose curve; also: series mostly up to about 46 µM)
# Outline: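 Induced EGFP-delE TorsinA cells are imaged after 48 h of compound treatment. Punctate fusion-protein distribution gives the %pathology value, while nuclei counts flag toxicity. Wild-type EGFP-hTOR1A cells define the normal pattern.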
# [2] = molecular target: Cytochrome P450 2D6 (Homo sapiens) (UniProt P10635); assay: Cytochrome P450 family 2 subfamily D member 6 (CYP2D6) small molecule antagonists: luciferase biochemical (cell-free) qHTS assay (AID 1645840); also: nearly all actives have a fitted effect of over 55% in size; also: potency is read from the fitted curve at half-maximal effect; as to activity change, negative = inhibition: series mostly up to about 57 µM
# Chain of Cytochrome P450 2D6 (Homo sapiens) (P10635 whole entry, looked up): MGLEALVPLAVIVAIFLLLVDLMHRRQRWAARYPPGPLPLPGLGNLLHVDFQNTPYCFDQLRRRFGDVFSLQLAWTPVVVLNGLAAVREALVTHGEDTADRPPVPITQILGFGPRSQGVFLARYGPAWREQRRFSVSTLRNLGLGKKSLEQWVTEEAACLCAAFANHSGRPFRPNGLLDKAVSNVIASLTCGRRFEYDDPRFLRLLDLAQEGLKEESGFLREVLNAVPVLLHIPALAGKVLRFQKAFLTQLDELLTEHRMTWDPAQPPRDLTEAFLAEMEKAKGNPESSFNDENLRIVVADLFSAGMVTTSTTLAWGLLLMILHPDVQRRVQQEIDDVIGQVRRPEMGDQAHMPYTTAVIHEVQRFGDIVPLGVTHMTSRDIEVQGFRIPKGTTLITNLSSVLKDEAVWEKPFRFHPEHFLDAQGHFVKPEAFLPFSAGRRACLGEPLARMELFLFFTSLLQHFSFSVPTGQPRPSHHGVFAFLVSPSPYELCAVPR
# Outline: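 P450-Glo CYP2D6 system: proluciferin substrate converted by enzyme to luciferin, read by luminescence proportional to activity. Enzyme-substrate mix with compound 10 min at room temperature, then NADPH regeneration 1 h before detection reagent.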
# [3] = molecular target: Cytochrome P450 2C9 (Homo sapiens) (UniProt P11712); assay: Cytochrome P450 family 2 subfamily C member 9 (CYP2C9) small molecule antagonists: luciferase biochemical (cell-free) qHTS assay (AID 1645842); also: nearly all actives have a fitted effect of over 55% in size; also: potency is read from the fitted curve at half-maximal effect; as to activity change, negative = inhibition: series mostly up to about 57 µM
# Chain of Cytochrome P450 2C9 (Homo sapiens) (P11712 whole entry, looked up): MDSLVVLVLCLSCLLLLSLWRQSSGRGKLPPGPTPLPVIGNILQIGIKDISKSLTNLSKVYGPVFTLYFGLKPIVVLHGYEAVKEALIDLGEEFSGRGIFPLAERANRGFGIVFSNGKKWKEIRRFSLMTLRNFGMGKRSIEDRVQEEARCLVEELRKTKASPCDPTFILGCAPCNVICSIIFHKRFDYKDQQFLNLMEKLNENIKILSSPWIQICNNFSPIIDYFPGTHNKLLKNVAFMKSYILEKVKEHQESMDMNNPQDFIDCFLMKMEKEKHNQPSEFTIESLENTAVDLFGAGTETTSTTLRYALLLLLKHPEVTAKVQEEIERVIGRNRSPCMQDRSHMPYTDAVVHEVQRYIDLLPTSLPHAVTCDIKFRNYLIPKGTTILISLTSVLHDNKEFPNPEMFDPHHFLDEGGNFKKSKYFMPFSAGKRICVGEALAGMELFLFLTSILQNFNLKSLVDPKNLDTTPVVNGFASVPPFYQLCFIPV
# Outline: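 P450-Glo CYP2C9 system: proluciferin substrate with enzyme in mix containing 0.4% BSA, 10 min at room temperature, then NADPH regeneration solution added and incubated 1 h at 37C. Detection reagent stopped reaction; luminescence read after 20 min as RLU.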
# [4] = Primary qHTS for inhibitors of nuclear receptor binding SET domain protein 2 (NSD2) in an isogenic RCH-ACV NSD2 p.E1099K mutant (9B) (AID 1645876; active = well fitted curve in the direction sought with a large enough effect; an effect the other way counts as inactive or inconclusive; also: nearly all actives have a fitted effect of over 70% in size)
# [5] = Primary qHTS for inhibitors of nuclear receptor binding SET domain protein 2 (NSD2) in an RCH-ACV wild type WT cells (2C) (AID 1645877; active = well fitted curve in the direction sought with a large enough effect; an effect the other way counts as inactive or inconclusive; also: nearly all actives have a fitted effect of over 70% in size)
compound,measurement,setting,value
NS(=O)(=O)c1ccc(NC(=O)CCC(=O)O)cc1,Potency,[1],inactive
same,Potency,[2],inactive
same,Potency,[3],inactive
same,Potency,[4],inactive
CNc1c2c(nn1C)CCCC2,Potency,[1],inactive
same,Potency,[2],inactive
same,Potency,[3],inactive
O=C(NCN1CCOCC1)c1cnccn1,Potency,[1],inactive
same,Potency,[2],inactive
same,Potency,[3],inactive
same,Potency,[4],inactive
CC(C)(C)NCC(O)COc1cccc2c1CCC(=O)N2 (configuration not stated),Potency,[1],inactive
same,Potency,[2],inactive
same,Potency,[3],inactive
same,Potency,[4],inactive
CCCCCCCCCCOc1cc2c(=O)c(C(=O)OCC)c[nH]c2cc1OCC,"% pathology change, negative = correction",[1],23.7% [at 4.63 µM] (inactive)
same,"activity change, negative = inhibition",[2],3.17% [at 4.83 µM] (inactive)
same,"activity change, negative = inhibition",[3],5.88% [at 4.83 µM] (inactive)
same,outcome,[4],inactive [at 4.96 µM]
CC(=O)Nc1ccccc1,Potency,[1],inactive
same,Potency,[2],inactive
same,Potency,[3],inactive
same,Potency,[4],inactive
COc1nccnc1NS(=O)(=O)c1ccc(N)cc1,Potency,[1],inactive
same,Potency,[2],inactive
same,Potency,[3],inactive
same,Potency,[4],inactive
same,Potency,[5],inactive
C=CCSCC1Nc2cc(Cl)c(S(N)(=O)=O)cc2S(=O)(=O)N1 (configuration not stated),Potency,[1],inactive
same,Potency,[2],inactive
same,Potency,[3],8.49 µM (active)
same,Potency,[4],inactive
CC(CN(C)C)C(C)(O)Cc1ccc(Cl)cc1 (configuration not stated),Potency,[1],inactive
same,Potency,[2],12.3 µM (active)
same,Potency,[3],inactive
same,Potency,[4],inactive
same,Potency,[5],inactive
CCCCCOC(=O)Nc1nc(=O)n([C@@H]2O[C@H](C)[C@@H](O)[C@H]2O)cc1F,Potency,[1],inactive
same,Potency,[2],inactive
same,Potency,[3],inactive
same,Potency,[4],inactive
Cc1c(NC(=O)c2cccnc2)c(=O)n(-c2ccccc2)n1C,Potency,[1],inactive
same,Potency,[2],inactive
same,Potency,[3],inactive
CC(=O)Oc1cccc(C)c1,Potency,[1],inactive
same,Potency,[2],inactive
same,Potency,[3],inactive
same,Potency,[4],inactive
C[C@@H]1O[C@@H](OC[C@H]2O[C@@H](Oc3c(-c4ccc(O)c(O)c4)oc4cc(O)cc(O)c4c3=O)[C@H](O)[C@@H](O)[C@@H]2O)[C@H](O)[C@H](O)[C@H]1O,Potency,[1],inactive
same,Potency,[2],inactive
same,Potency,[3],inactive
same,Potency,[4],inactive
same,Potency,[5],inactive
O=C(O)CCC(=O)O,Potency,[1],inactive
same,Potency,[2],inactive
same,Potency,[3],inactive
C[N+]1(C)CCCC(OC(=O)C(O)(c2ccccc2)c2ccccc2)C1 (configuration not stated),Potency,[1],inactive
same,Potency,[2],12.3 µM (active)
same,Potency,[3],inactive
same,Potency,[4],inactive
COc1cc(C(=O)NCCCCCC(=O)O)cc(OC)c1OC,Potency,[1],inactive
same,Potency,[2],inactive
same,Potency,[3],inactive
same,Potency,[4],inactive
O=C1C(c2[nH]c3ccccc3c2O)=Nc2ccccc21,Potency,[1],inactive
same,Potency,[2],inactive
same,Potency,[3],inactive
same,Potency,[4],inactive
CCOC(N)=O,Potency,[1],inactive
same,Potency,[2],inactive
same,Potency,[3],inactive
same,Potency,[4],inactive
C[N+](C)(C)CC[N+]1(C)Cc2c(Cl)c(Cl)c(Cl)c(Cl)c2C1,Potency,[1],inactive
same,Potency,[2],1.95 µM (active)
same,Potency,[3],inactive
same,Potency,[4],inactive
same,Potency,[5],inactive
Nc1ccc(S(=O)(=O)c2ccc(N)cc2)cc1,Potency,[1],inactive
same,Potency,[2],inactive
same,Potency,[3],inactive
same,Potency,[4],inactive
C/C=C1\[C@H]2C=C(C)C[C@]1(N)c1ccc(=O)[nH]c1C2,Potency,[1],inactive
same,Potency,[2],inactive
same,Potency,[3],inactive
same,Potency,[4],inactive
CC(C)c1cc2c(cc1S(=O)(=O)O)[C@@]1(C)CCC[C@@](C)(C(=O)O)[C@@H]1CC2,Potency,[1],inactive
same,Potency,[2],inactive
same,Potency,[3],inactive
same,Potency,[4],inactive
O=C(NCC(O)CO)c1c(I)c(C(=O)NCC(O)CO)c(I)c(N(CCO)C(=O)CO)c1I (configuration not stated),Potency,[1],inactive
same,Potency,[2],inactive
same,Potency,[3],inactive
same,Potency,[4],inactive
CC[C@H](C)[C@H](N)C(=O)O,Potency,[1],inactive
same,Potency,[2],inactive
same,Potency,[3],inactive
same,Potency,[4],inactive
NNc1nnc(NN)c2ccccc12,Potency,[1],inactive
same,Potency,[2],22.9 µM (active)
same,Potency,[3],inactive
Cc1ncc(CO)c(CN)c1O,Potency,[1],inactive
same,Potency,[2],inactive
same,Potency,[3],inactive
same,Potency,[4],inactive
COC(=O)c1cccnc1,Potency,[1],inactive
same,Potency,[2],inactive
same,Potency,[3],inactive
same,Potency,[4],inactive
O=C(/C=C/c1ccc(O)c(O)c1)O[C@@H]1C[C@@](OC(=O)/C=C/c2ccc(O)c(O)c2)(C(=O)O)C[C@@H](O)[C@@H]1O,Potency,[1],inactive
same,Potency,[2],inactive
same,Potency,[3],inactive
OCCN1C[C@H](O)[C@@H](O)[C@H](O)[C@H]1CO,Potency,[1],inactive
same,Potency,[2],inactive
same,Potency,[3],inactive
same,Potency,[4],inactive
O=C(OOC(=O)c1ccccc1)c1ccccc1,Potency,[1],inactive
same,Potency,[2],inactive
same,Potency,[3],inactive
same,Potency,[4],inactive
C[n+]1ccccc1/C=N/O,Potency,[1],inactive
same,Potency,[2],inactive
same,Potency,[3],inactive
same,Potency,[4],inactive
CC1(C)S[C@@H]2[C@H](NC(=O)C(C(=O)O)c3ccccc3)C(=O)N2[C@H]1C(=O)O (some centres not stated),Potency,[1],inactive
same,Potency,[2],inactive
same,Potency,[3],inactive
same,Potency,[4],inactive
CN1CCN(C(=O)C2CCCCC2)CC1,Potency,[1],inactive
same,Potency,[2],inactive
same,Potency,[3],inactive
same,Potency,[4],inactive
same,Potency,[5],inactive
C[N+](C)(C)CC(O)CC(=O)[O-] (configuration not stated),Potency,[1],inactive
same,Potency,[2],inactive
same,Potency,[3],inactive
same,Potency,[4],inactive
same,Potency,[5],inactive
CN1CCCN=C1COC(=O)C(O)(c1ccccc1)C1CCCCC1 (configuration not stated),Potency,[1],inactive
same,Potency,[2],1.23 µM (active)
same,Potency,[3],inactive
same,Potency,[4],inactive
same,Potency,[5],inactive
CNCc1ccccc1,Potency,[1],inactive
same,Potency,[2],11 µM (active)
same,Potency,[3],inactive
same,Potency,[4],inactive
same,Potency,[5],inactive
O=C(NCCCN1CCOCC1)c1ccc(Cl)cc1,Potency,[1],inactive
same,Potency,[2],2.72 µM (active)
same,Potency,[3],inactive
same,Potency,[4],inactive
same,Potency,[5],inactive
CCOc1cc(NC(C)=O)ccc1C(=O)OC,Potency,[1],inactive
same,Potency,[2],inactive
same,Potency,[3],inactive
same,Potency,[4],inactive
same,Potency,[5],inactive
O=S1(=O)OC(c2ccc(O)cc2)(c2ccc(O)cc2)c2ccccc21,Potency,[1],inactive
same,Potency,[2],inactive
same,Potency,[3],1.95 µM (active)
same,Potency,[4],inactive
same,Potency,[5],inactive
CN(C(=O)c1c(O)c2ccccc2n(C)c1=O)c1ccccc1,Potency,[1],inactive
same,Potency,[2],inactive
same,Potency,[3],inactive
same,Potency,[4],inactive
same,Potency,[5],inactive
CCCCCC(N)=O,Potency,[1],inactive
same,Potency,[2],inactive
same,Potency,[3],inactive
same,Potency,[4],inactive
same,Potency,[5],inactive
